Screening data from PubChem BioAssay.
Most compounds without a hit are left out; they make up all but 8.9% or so of the library.
SW480 rerep: A quantitative high throughput screen for small molecules that induce DNA re-replication in SW480 colon adenocarcinoma cells; Potency, µM (series often up to 46.1 µM), inactives show top-dose re-replication activation, usual class: activators; SW480 DNA re-replication, Hoechst DNA content imaging, 48 h; 340,000 tested, 1.8% active; note: potency is the fitted concentration of half-maximal effect; % of control where 0% means no effect; nearly all actives have a fitted effect of over 55% in size
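Readout is total intensity of Hoechst-stained nuclei, excited at 405 nm and collected at 500-530 nm. Compound treatment lasted 48 hr at 37 C in 5% CO2 before staining.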
KB-3-1 tox: qHTS assay for MDR1-selective chemotherapeutics: Primary screen using the parental adenocarcinoma cell KB-3-1. AID 1347075, 2019. KB-3-1 viability, CellTiter-Glo ATP luminescence, 72 h. Potency, µM (doses to about 46.1 µM), hits mostly cytotoxic. 400,000 tested, 1.4% active; note: potency is the fitted concentration of half-maximal effect; % is set by controls: 0 for no effect and ±100 for the full control effect; nearly all actives have a fitted effect of over 60% in size
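Cytotoxicity measured as CellTiter-Glo luminescence after 72 h at 37 C. Compound titrations were pinned onto drug-naive KB-3-1 parental adenocarcinoma cells grown in DMEM with 10% FBS, and normalized data fitted to concentration-response curves.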
MCF10A rerep: A quantitative high throughput screen for small molecules that induce DNA re-replication in MCF 10a normal breast cells; 350,000 tested, 2.9% active; AID 624296, 2012; Potency, µM (doses to about 46.1 µM), for the others: at the top dose activity, positive = re-replication, usual class: activators; MCF 10A DNA re-replication, Hoechst nuclear intensity, 48 h; note: potency is the fitted concentration of half-maximal effect; % of control where 0% means no effect; nearly all actives have a fitted effect of over 50% in size
KB-V1 MDR tox: qHTS assay for MDR1-selective chemotherapeutics: Primary screen using the drug-selected MDR subline cells KB-V1; KB-V1 MDR cells viability, CellTiter-Glo, 72 h; Potency, µM (titrated, usually from 46.1 µM), hits mostly cytotoxic; 400,000 tested, 3.4% active; AID 1347076, 2019; note: potency is the fitted concentration of half-maximal effect; % is set by controls: 0 for no effect and ±100 for the full control effect; nearly all actives have a fitted effect of over 60% in size
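qHTS viability screen in drug-selected KB-V1 MDR cells: 72 h compound treatment at 37 degrees C, ATP luminescence end point.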
DRD3 antagonist: qHTS of D3 Dopamine Receptor Antagonist: qHTS; 360,000 tested, 2.5% active; D(3) dopamine receptor (Homo sapiens), P35462; AID 652054, 2013; D3R cells, DiscoveRx beta-arrestin luminescence, antagonist mode; stronger effect = lower value; max response, negative = inhibition, %; in the data active = max response below about -50%; inconclusive = no clear call, values can overlap the other calls; note: % is set by controls: 0 for no effect and ±100 for the full control effect
Target sequence (P35462 whole entry, looked up): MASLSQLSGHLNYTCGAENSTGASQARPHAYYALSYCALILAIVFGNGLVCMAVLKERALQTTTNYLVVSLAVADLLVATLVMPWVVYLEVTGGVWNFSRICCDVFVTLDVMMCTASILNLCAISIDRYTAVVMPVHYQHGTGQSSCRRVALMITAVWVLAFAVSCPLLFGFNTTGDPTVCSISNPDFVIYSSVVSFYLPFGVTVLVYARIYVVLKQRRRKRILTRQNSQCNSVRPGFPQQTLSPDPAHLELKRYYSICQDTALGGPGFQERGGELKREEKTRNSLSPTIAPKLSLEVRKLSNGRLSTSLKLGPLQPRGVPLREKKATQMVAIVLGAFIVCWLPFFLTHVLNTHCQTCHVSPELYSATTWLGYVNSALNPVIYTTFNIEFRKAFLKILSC
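Cells expressing the human receptor were seeded at 1500 cells/well, incubated overnight at 37 degrees C in 5% CO2, then exposed to library compounds with dopamine controls for 90 minutes at 37 degrees C before luminescent detection.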
DRD3 agonist: qHTS of D3 Dopamine Receptor Agonist: qHTS | 410,000 tested, 0.58% active | D(3) dopamine receptor (Homo sapiens), P35462 | max activation, % | D3R DiscoveRx beta-arrestin cells, luminescence, 90 min; in the data active = max activation above about 30%; note: 0% is about no effect
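Agonist mode: compounds and dopamine controls were applied to plated cells for 90 min at 37 degrees C after an overnight attachment at 1500 cells/well. Luminescent read-out followed 30 - 60 minutes at room temperature with DiscoveRx detection reagent.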
Numbers without * were called inactive; i = inactive; u = inconclusive; x = not tested or not shown; ! = not confirmed by another sample. Unless noted, calls come from the whole dose curve; as a rule, active = well fitted curve in the direction sought with a large enough effect; inconclusive = small, poorly fitted or top-dose-only effect, or another doubt; inactive = no such curve, though single readings can be large; an effect the other way counts as inactive or inconclusive.

SMILES	SW480 rerep	KB-3-1 tox	MCF10A rerep	KB-V1 MDR tox	DRD3 antagonist	DRD3 agonist
Cc1ccc(NC(=O)N2CCN3CCCCC3C2)cc1C (stereo unspecified)	x	x	x	x	x	-4
CCOC(=O)c1ccccc1NC(=O)CSc1nccn1Cc1ccco1	x	x	x	x	x	-2
Cc1ccc(/C=N/NC(=O)c2c[nH]c3ccccc23)s1	4%	i	5%	i	-19	-16
Cc1ccccc1-c1ccc(C(=O)NCc2ccccc2)o1	-10%	i	9%	i	-12	-35
COc1ccccc1N1CCN(CCCOc2ccc(F)cc2)CC1	2%	i	u	i	-91*	-17
CCOC(=O)Cn1c(=O)n(CC2CCCO2)c2nc(-c3ccc(C(C)C)cc3)nc(C(N)=O)c21 (stereo unspecified)	x	i	x	u	x	5
CCC(=O)Nc1nc(CC(=O)Nc2ccccc2)cs1	-2%	i	6%	26µM*	3	2
CC(=O)c1ccc(NC(=O)c2noc3c2CSc2ccccc2-3)cc1	x	x	x	x	x	8
COc1ccccc1NC(=O)c1cc2ccc(O)cc2o/c1=N\O	u	i	u	i	-75*	-2
Cc1cc(C)cc(C(=O)NCC(=O)N2CCN(C(c3ccccc3)c3ccccc3)CC2)c1	u	u	16µM*	18µM*	11	1
O=C(NCCSCc1ccco1)c1ccc(CN2CCOCC2)cc1	-12%	i	1%	i	-15	-14
COc1ccc(-n2c(C)cc(C(=O)COC(=O)c3ccc(O)cc3O)c2C)cc1	-3%	u	u	u	55	44*
Cc1ccc(NC(=O)C2Cc3ccccc3N2C(=O)c2ccccc2)cc1Cl (stereo unspecified)	x	i	x	i	x	-8
N#C/C(=C/c1ccc2c(c1)OCO2)C(=O)NCCc1c[nH]c2ccccc12	u	i	u	15µM*	-7	3
COc1ccc(NC(=O)N(C)[C@H]2C[C@H]3c4[nH]c5ccc(-c6ccc(OC)cc6)cc5c4CCN3C[C@H]2[C@H](C)O)cc1	x	21µM*	x	u	-8	-1
Nc1ccc(S(=O)(=O)NN=CC=Cc2ccccc2[N+](=O)[O-])cc1	3%	i	2%	i	-65*	-17
COc1cccc(/C=N/NC(=O)C(=O)N/N=C/c2cccc(OC)c2O)c1O	6.5µM*	u	3%	i	-5	-3
CCCc1nnc(NC(=O)Cn2c(=O)sc3ccccc32)s1	1%	i	-5%	18µM*	6	0
O=C(NCCc1ccccc1)c1ccc2c(c1)N(Cc1ccccc1)C(=O)c1ccccc1S2=O (stereo unspecified)	x	x	x	x	x	-15
CCOc1ccc(NC(=O)Cn2c(=O)n(Cc3ccco3)c(=O)c3ccc(C(=O)NC4CCCC4)cc32)cc1	x	i	x	u	x	2
COc1ccc(-c2csc(NC(=O)c3cccc(S(=O)(=O)N4CCN(C)CC4)c3)n2)cc1	1%	i	u	i	-51*	-2
O=C(Nc1nnc(-c2ccccc2Cl)o1)c1ccco1	12µM*	i	99%	16µM*	25	2
Cc1ccc(C)c(S(=O)(=O)N2CCCC2CNC(=O)C(=O)Nc2ccccc2)c1 (stereo unspecified)	x	i	x	i	-27	-4
Cc1sc(N2CCN(S(=O)(=O)c3ccc4c(c3)NC(=O)CO4)CC2)nc1-c1ccccc1	u	i	3%	i	18	7
O=C(NCCCN1CCCC1)Nc1ccc(F)cc1	-8%	i	8%	i	1	4
SMILES	SW480 rerep	KB-3-1 tox	MCF10A rerep	KB-V1 MDR tox	DRD3 antagonist	DRD3 agonist
COc1ccc(-c2cc3nc(C)c(CCC(=O)NCc4ccccc4Cl)c(C)n3n2)c(OC)c1	x	i	x	i	x	6
COc1ccc(Nc2c3c(nc4ccccc24)CCC3)cc1	8%	u	1%	21µM*	-2	-15
COc1ccc(-c2nc(CNC(=O)Nc3ccccc3)c(C)o2)cc1	x	i	x	i	x	1
Cc1cc(Br)cc2c(C(=O)OCC(=O)c3ccccc3)cc(-c3ccccc3)nc12	x	i	x	i	x	-3
COc1ccc(-c2onc(C)c2C)cc1S(=O)(=O)N(C)Cc1ccco1	x	x	x	x	x	-9
Cc1ccc(S(=O)(=O)C(NC(=O)c2ccccc2)=C(Cl)Cl)cc1	u	u	6.5µM*	u	u	-15
CCN(CC)c1ccc(/C=N/NC(=O)CNC(=O)C2COc3ccccc3O2)c(O)c1 (stereo unspecified)	6.5µM*	u	6.5µM*	u	17	3
O=C1NC[C@H](c2ccccc2)N(CCc2cccc(F)c2)C1=O	-7%	i	0%	i	17	14
CCOC(=O)c1c(C)cc2c(CO)n[nH]c(=O)c2c1C	x	i	x	0.82µM*	8	5
CS(=O)(=O)c1sc(C#N)c2c1C(=O)CC(c1ccccc1)C2 (stereo unspecified)	23%	i	u	i	-132*	-19
COC(=O)c1ccc(NC(=O)C[n+]2ccccc2C)cc1	-10%	i	-2%	i	-59*	-5
CCOc1ccc(-n2nc3ccc(NC(=O)c4ccc(C)cc4C)cc3n2)cc1	x	i	x	i	x	-15
COc1ccc(N2CCN(S(=O)(=O)CCNC(=O)Cc3ccc(OC)c(OC)c3)CC2)cc1	x	x	x	x	x	11
C/C(=N\NC(=O)c1c[nH]c2ccccc12)c1ccc(C)s1	4%	i	15%	i	-8	6
C#CCn1c(C2CC(=O)N(c3ccc(OC)cc3)C2)nc2ccccc21 (stereo unspecified)	x	i	x	i	x	-10
CC1(C)CN=C(N(C(=O)Nc2ccccc2)c2ccccc2F)S1	-2%	i	u	i	8	31*
CN(C)S(=O)(=O)c1ccc(-c2csc(N/N=C/c3ccco3)n2)cc1	-10%	u	u	u	50	-1
COc1ccccc1NC(=O)NCc1cccn1Cc1ccccc1	x	i	x	i	x	-3
